± gives the standard deviation of the averaged measurements. For some assays here: Of roughly 5,400 targets only a part is listed; those with the largest changes were picked by preference. For some assays here: About 6,500 targets were measured; listed, in parts, are those with the largest changes and a random draw of the rest.
Key:
[1] = compound: Nc1nc2c(ncn2[C@@H]2O[C@H](COP(=O)(O)OP(=O)(O)OP(=O)(O)O)[C@@H](O)[C@H]2O)c(=O)[nH]1 [guanosine triphosphate]; assay: NP40-soluble protein abundance relative to vehicle (solubility fold change) (ratio); higher = more soluble protein in presence of GTP
Procedure, shortened: (§1)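 Jurkat crude lysate prepared with a Dounce homogeniser was treated at eight concentrations spanning 0.1 to 10 mM, 10 min at room temperature then 3 min at 37 °C. Solubilisation with 0.8% NP40 and benzonase and ultracentrifugation preceded TMT labelling of the supernatant for LC-MS/MS. Fold change against the detergent-processed vehicle was determined per replicate from vsn-normalised intensities, across three independent experiments.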

[2] = compound: Nc1ncnc2c1ncn2[C@@H]1O[C@H](COP(=O)(O)OP(=O)(O)OP(=O)(O)O)[C@@H](O)[C@H]1O [adenosine triphosphate]; assay: NP40-soluble protein abundance relative to vehicle (solubility fold change) (ratio); higher = more soluble protein in presence of ATP
Procedure, shortened: as §1

Chain of UniProt Q13557 (Q13557 whole entry, one chain of several): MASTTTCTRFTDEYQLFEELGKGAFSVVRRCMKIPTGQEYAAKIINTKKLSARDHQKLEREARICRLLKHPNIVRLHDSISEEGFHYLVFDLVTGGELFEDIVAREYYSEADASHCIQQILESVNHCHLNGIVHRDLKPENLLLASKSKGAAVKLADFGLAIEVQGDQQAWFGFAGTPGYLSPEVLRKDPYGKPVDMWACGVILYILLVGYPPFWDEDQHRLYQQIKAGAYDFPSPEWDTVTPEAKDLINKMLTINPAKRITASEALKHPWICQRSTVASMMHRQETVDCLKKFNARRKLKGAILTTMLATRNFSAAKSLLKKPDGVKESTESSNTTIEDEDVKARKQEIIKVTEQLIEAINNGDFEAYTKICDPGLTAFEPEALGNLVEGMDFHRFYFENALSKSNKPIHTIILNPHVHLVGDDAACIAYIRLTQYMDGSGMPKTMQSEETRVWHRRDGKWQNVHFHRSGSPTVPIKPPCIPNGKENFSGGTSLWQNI
Chain of UniProt Q7Z478 (Q7Z478 whole entry, one chain of several): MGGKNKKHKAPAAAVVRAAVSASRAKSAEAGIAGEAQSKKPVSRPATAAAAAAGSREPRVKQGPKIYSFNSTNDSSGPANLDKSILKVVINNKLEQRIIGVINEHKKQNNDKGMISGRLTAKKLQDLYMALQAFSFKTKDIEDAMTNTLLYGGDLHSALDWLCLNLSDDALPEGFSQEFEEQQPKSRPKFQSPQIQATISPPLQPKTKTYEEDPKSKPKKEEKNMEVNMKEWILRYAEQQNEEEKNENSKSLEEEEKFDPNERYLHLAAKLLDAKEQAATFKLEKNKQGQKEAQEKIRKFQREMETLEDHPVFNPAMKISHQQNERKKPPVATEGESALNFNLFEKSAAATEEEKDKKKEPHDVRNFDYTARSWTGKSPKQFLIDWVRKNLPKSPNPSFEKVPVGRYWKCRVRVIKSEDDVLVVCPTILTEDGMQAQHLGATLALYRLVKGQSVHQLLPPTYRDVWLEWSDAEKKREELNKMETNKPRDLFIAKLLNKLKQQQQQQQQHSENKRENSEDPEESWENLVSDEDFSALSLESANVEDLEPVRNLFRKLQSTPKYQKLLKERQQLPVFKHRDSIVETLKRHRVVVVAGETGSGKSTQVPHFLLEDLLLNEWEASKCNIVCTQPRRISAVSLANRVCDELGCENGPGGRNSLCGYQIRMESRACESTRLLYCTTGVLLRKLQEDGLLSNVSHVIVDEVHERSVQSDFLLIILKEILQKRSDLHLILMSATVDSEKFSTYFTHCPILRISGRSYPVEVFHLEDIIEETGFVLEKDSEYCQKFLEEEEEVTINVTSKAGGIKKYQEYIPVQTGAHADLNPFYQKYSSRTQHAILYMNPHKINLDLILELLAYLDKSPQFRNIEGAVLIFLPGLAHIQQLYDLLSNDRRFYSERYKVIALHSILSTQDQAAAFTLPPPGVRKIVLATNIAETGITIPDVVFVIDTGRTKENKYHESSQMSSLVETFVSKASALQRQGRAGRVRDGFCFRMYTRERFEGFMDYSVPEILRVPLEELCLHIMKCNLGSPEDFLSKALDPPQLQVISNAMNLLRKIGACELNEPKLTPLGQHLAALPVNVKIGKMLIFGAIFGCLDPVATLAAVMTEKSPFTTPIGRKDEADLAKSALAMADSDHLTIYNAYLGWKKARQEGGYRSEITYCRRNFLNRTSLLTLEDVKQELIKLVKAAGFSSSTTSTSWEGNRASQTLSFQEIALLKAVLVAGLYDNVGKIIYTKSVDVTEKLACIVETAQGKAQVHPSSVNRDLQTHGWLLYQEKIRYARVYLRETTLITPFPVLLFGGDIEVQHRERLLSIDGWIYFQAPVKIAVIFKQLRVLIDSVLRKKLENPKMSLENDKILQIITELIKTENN
Chain of UniProt Q9Y375 (Q9Y375 whole entry, one chain of several): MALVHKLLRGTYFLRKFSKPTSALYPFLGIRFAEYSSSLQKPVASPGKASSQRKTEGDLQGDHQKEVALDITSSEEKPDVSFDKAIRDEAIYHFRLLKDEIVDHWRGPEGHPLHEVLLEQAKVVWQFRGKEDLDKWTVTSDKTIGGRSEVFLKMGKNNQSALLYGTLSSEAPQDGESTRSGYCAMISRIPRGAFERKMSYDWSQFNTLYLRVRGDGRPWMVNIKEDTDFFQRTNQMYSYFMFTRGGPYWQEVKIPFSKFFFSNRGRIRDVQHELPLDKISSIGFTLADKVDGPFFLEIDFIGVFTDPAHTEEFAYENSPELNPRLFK
Chain of UniProt Q15004 (Q15004 whole entry, one chain of several): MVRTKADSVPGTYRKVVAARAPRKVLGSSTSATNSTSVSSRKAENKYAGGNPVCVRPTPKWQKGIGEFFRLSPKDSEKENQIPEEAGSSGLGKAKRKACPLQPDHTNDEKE
Chain of UniProt Q8NEY8 (Q8NEY8 whole entry, one chain of several): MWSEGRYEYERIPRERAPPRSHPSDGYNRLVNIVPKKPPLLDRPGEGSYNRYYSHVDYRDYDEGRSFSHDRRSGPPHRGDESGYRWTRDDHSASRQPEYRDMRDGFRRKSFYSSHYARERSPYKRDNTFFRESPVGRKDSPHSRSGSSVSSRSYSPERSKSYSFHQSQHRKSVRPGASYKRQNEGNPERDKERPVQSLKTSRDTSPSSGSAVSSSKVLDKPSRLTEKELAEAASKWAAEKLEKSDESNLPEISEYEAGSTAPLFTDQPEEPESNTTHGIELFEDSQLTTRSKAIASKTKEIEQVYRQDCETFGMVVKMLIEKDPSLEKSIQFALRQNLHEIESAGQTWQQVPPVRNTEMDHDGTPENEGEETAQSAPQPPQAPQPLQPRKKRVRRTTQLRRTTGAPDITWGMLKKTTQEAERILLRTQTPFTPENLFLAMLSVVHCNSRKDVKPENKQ
Chain of UniProt P08069 (P08069 whole entry, looked up, one chain of several): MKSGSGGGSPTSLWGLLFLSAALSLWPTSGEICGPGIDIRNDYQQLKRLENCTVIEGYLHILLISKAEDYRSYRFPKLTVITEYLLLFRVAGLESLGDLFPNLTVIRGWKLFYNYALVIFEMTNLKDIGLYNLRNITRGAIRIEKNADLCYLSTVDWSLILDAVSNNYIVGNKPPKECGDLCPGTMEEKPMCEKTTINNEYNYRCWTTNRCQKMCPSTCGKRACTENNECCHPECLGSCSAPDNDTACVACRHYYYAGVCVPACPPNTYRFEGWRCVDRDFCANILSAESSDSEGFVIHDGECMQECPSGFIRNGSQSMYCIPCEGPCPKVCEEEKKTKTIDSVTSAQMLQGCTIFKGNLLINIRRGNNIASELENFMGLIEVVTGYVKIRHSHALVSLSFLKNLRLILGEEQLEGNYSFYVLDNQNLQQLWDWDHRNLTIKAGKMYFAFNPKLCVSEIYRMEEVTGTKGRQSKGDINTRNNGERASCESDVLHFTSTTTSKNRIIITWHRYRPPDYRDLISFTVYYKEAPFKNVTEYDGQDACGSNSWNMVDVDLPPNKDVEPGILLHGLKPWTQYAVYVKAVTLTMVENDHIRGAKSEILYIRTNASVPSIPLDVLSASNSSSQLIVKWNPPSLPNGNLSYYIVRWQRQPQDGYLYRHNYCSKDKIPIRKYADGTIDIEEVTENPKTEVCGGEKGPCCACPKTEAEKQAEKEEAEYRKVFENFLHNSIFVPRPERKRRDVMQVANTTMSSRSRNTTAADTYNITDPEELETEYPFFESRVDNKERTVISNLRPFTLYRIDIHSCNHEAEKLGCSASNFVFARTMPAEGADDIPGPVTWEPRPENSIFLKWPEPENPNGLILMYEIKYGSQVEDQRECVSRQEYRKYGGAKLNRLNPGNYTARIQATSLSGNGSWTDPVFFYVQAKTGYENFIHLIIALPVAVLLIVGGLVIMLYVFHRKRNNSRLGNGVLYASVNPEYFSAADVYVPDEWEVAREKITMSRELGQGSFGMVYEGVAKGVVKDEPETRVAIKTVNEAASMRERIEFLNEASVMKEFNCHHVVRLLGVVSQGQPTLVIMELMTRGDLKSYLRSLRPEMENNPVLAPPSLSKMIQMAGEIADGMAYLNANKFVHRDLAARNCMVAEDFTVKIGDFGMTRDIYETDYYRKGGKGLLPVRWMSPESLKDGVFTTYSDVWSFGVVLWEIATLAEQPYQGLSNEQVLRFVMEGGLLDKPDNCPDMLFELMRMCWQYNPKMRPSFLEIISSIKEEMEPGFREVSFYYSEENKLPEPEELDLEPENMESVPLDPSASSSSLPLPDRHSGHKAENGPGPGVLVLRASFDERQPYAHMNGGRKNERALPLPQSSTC
Chain of UniProt Q9UHB6 (Q9UHB6 whole entry, one chain of several): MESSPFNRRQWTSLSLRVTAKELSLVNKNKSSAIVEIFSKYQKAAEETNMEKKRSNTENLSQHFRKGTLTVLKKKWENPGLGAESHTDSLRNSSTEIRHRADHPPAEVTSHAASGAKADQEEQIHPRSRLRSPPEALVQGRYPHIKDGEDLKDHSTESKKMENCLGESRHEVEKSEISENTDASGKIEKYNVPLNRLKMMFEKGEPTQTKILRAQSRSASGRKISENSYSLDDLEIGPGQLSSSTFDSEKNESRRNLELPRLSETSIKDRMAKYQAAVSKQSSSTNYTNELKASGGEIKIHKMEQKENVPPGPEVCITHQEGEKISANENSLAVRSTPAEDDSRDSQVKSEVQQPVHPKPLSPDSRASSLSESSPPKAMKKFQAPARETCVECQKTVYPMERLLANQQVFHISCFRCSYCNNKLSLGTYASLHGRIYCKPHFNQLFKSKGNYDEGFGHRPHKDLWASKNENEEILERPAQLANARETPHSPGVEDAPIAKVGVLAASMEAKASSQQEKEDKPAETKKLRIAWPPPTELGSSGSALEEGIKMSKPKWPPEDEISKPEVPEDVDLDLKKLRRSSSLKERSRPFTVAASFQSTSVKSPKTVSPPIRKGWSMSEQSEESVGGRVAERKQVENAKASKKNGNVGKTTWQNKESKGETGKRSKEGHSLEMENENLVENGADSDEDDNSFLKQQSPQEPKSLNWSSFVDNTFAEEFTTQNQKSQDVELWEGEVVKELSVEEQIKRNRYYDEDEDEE

Target	NP40-soluble protein abundance ([1]; concentration: 0.1mM)	NP40-soluble protein abundance ([1]; concentration: 0.5mM)	NP40-soluble protein abundance ([1]; concentration: 1mM)	NP40-soluble protein abundance ([1]; concentration: 2mM)	NP40-soluble protein abundance ([1]; concentration: 4mM)	NP40-soluble protein abundance ([1]; concentration: 6mM)	NP40-soluble protein abundance ([1]; concentration: 8mM)	NP40-soluble protein abundance ([1]; concentration: 10mM)	NP40-soluble protein abundance ([2]; concentration: 1mM)	NP40-soluble protein abundance ([2]; concentration: 2mM)	NP40-soluble protein abundance ([2]; concentration: 4mM)	NP40-soluble protein abundance ([2]; concentration: 6mM)	NP40-soluble protein abundance ([2]; concentration: 8mM)	NP40-soluble protein abundance ([2]; concentration: 10mM)
H0YEN5|P15880 (UniProt P15880)	0.979 ± 0.063	1.01 ± 0.1	0.965 ± 0.14	0.936 ± 0.19	0.848 ± 0.21	0.836 ± 0.21	0.738 ± 0.17	0.774 ± 0.2						
B0YIW6|P48444 (UniProt P48444)	1.06 ± 0.053	1.08 ± 0.078	1.02 ± 0.066	1.01 ± 0.11	1.02 ± 0.1	1.01 ± 0.083	0.975 ± 0.059	0.933 ± 0.067						
F8W0Q9|Q8NEY8-2|Q8NEY8-8|Q8NEY8-9|Q8NEY8-3|Q8NEY8 (UniProt Q8NEY8)	1.01 ± 0.022	1.08 ± 0.019	1.19 ± 0.058	1.28 ± 0.096	1.41 ± 0.18	1.45 ± 0.2	1.63 ± 0.22	1.77 ± 0.42						
A0A0R4J2E2|Q9Y3T6|A0A0D9SG39|E5RHX3|E5RIK1|E5RIQ4 (UniProt Q9Y3T6)	0.88 ± 0.0067	0.877 ± 0.017	0.961 ± 0.019	0.923 ± 0.048	0.94794 ± 0.00022	0.908 ± 0.017	0.89 ± 0.034	0.9192 ± 0.0019						
F5H136|P17987 (UniProt P17987)	0.988 ± 0.02	1.07 ± 0.086	1.08 ± 0.12	1.11 ± 0.18	1.09 ± 0.2	1.1 ± 0.21	1.06 ± 0.19	1.02 ± 0.2						
C9JWG0|Q16851-2 (UniProt Q16851)	1.04 ± 0.03	1.04 ± 0.052	1 ± 0.046	1.01 ± 0.071	1.01 ± 0.042	1.01 ± 0.067	0.998 ± 0.057	0.983 ± 0.065						
E9PDF6|O43795|O43795-2 (UniProt O43795)	1.44 ± 0.25	2.35 ± 0.38	2.32 ± 0.37	2.41 ± 0.43	2.4 ± 0.41	2.37 ± 0.38	2.33 ± 0.3	2.21 ± 0.26						
E7EW84|Q8TAG9 (UniProt Q8TAG9)	0.9794 ± 0.0039	0.996 ± 0.039	0.959 ± 0.064	1.08 ± 0.082	1.01 ± 0.12	0.897 ± 0.022	0.882 ± 0.025	0.966 ± 0.18						
D6R938|E9PBG7|E9PF82|Q13557|Q13557-10|Q13557-11|Q13557-12|Q13557-3|Q13557-4|Q13557-5|Q13557-6|Q13557-8|Q13557-9 (UniProt Q13557)	1 ± 0.11	1.04 ± 0.14	1.07 ± 0.14	1.08 ± 0.15	1.1 ± 0.1	1.13 ± 0.1	1.09 ± 0.17	1.14 ± 0.14						
A0A087WVC1|Q9BQ39 (UniProt Q9BQ39)	1.19 ± 0.051	1.25 ± 0.055	1.4 ± 0.089	1.89 ± 0.23	2.57 ± 0.26	3.29 ± 0.3	3.85 ± 0.56	4.45 ± 0.47						
H0YL22|Q9Y375 (UniProt Q9Y375)	0.979 ± 0.059	1.05 ± 0.082	0.936 ± 0.088	0.969 ± 0.071	0.922 ± 0.036	0.924 ± 0.065	0.921 ± 0.071	0.943 ± 0.059						
H0YKX3|Q15004 (UniProt Q15004)	1.03 ± 0.086	1.04 ± 0.062	1.07 ± 0.081	1.04 ± 0.12	0.957 ± 0.13	0.982 ± 0.15	1.19 ± 0.031	1.09 ± 0.039						
A0A096LNZ9|A0A096LPJ4|P05161 (UniProt P05161)	0.9514 ± 0.0057	0.961 ± 0.023	0.899 ± 0.019	0.888 ± 0.02	0.869 ± 0.026	0.885 ± 0.035	0.83 ± 0.034	0.836 ± 0.034						
H0YIE9|O94952|O94952-1|Q4G104 (UniProt O94952)	1.19 ± 0.045	1.03 ± 0.091	1.05 ± 0.013	1.04 ± 0.12	1.12 ± 0.014	0.978 ± 0.078	1.08 ± 0.035	0.921 ± 0.089						
E9PG35|E9PHF7|F5GYT8|Q96RQ3|G5E9X5 (UniProt Q96RQ3)	1.04 ± 0.093	1.07 ± 0.078	1.02 ± 0.16	1.08 ± 0.11	1.09 ± 0.15	1.08 ± 0.077	1.05 ± 0.19	1.03 ± 0.13						
A0A087WYN9|Q7Z478 (UniProt Q7Z478)	1.34 ± 0.086	1.69 ± 0.26	1.66 ± 0.28	1.77 ± 0.29	1.8 ± 0.23	1.84 ± 0.27	1.86 ± 0.27	1.86 ± 0.19						
A6NFX8|Q9UKK9 (UniProt Q9UKK9)	1.05 ± 0.036	1.04 ± 0.07	0.987 ± 0.036	0.994 ± 0.079	0.968 ± 0.046	0.942 ± 0.052	0.93 ± 0.018	0.93 ± 0.01						
UniProt Q9Y5T5-2									1.08 ± 0.067	1.11 ± 0.032	1.19 ± 0.014	1.33 ± 0.045	1.351 ± 0.012	1.41 ± 0.028
C9J5X1|P08069 (UniProt P08069)	1.04 ± 0.13	1.04 ± 0.13	1.15 ± 0.11	0.987 ± 0.07	1 ± 0.086	1.05 ± 0.1	1.07 ± 0.14	1.04 ± 0.2						
E9PFN5|Q9Y2Q3 (UniProt Q9Y2Q3)	0.922 ± 0.042	0.934 ± 0.038	0.895 ± 0.036	0.906 ± 0.043	0.887 ± 0.042	0.888 ± 0.031	0.829 ± 0.082	0.86 ± 0.079						
F8VQE1|Q9UHB6|Q9UHB6-2|Q9UHB6-4|Q9UHB6-5 (UniProt Q9UHB6)	0.977 ± 0.045	0.955 ± 0.12	1.16 ± 0.11	1.16 ± 0.1	1.35 ± 0.12	1.71 ± 0.067	1.95 ± 0.29	2.21 ± 0.23						
A0A0A0MSJ9|Q15283|Q15283-2 (UniProt Q15283)	1.05 ± 0.057	1.07 ± 0.065	0.985 ± 0.018	0.998 ± 0.04	1.01 ± 0.054	0.967 ± 0.048	0.94 ± 0.067	0.927 ± 0.13						
A0A087X1B9|P02792 (UniProt P02792)	1.09 ± 0.16	1.03 ± 0.21	1.44 ± 0.11	1.55 ± 0.054	1.64 ± 0.14	1.465 ± 0.0048	1.43 ± 0.17	1.68 ± 0.12						
C9J8R4|C9JVE2|Q96GG9 (UniProt Q96GG9)	0.935 ± 0.042	0.919 ± 0.034	0.903 ± 0.049	0.889 ± 0.072	0.867 ± 0.048	0.87 ± 0.044	0.842 ± 0.077	0.84 ± 0.084						
C9J050|C9JEJ2|P49585 (UniProt P49585)	1.01 ± 0.094	0.986 ± 0.078	0.953 ± 0.074	0.945 ± 0.077	0.992 ± 0.073	0.942 ± 0.058	0.942 ± 0.079	0.936 ± 0.054						
A0A0A6YYH1|H0YLI7|P59780|Q7Z6K5-2 (UniProt Q7Z6K5+P59780+H0YLI7)	1.04 ± 0.012	1.07 ± 0.045	1.06 ± 0.099	1.03 ± 0.044	0.986 ± 0.04	1.01 ± 0.076	0.989 ± 0.017	0.992 ± 0.049						

— the supplement of paper PMC6411743
